According to PubChem BioAssay AID602438 (Sanford-Burnham Center for Chemical Genomics, 2012):
In all, about 360,000 compounds went through this assay and about 3,100 (0.86%) were called active. Shown is part of a subset that was picked to be rich in actives. Unmarked numbers belong to inactive results.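 How the source made its calls: active means inhibition or corrected inhibition above about 18%, plus a signal ratio from 0.5 to 1.5 (limit read from the data, passing the limit was not always enough); inactive means the rest.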

Each molecule was assayed against Neuropilin-1 (Homo sapiens) (UniProt O14786) (assay: NRP-1/CendR peptide interaction modulators – biochemical, fluorescence polarization, uHTS, primary screen (AID 602438)). Conditions: FAM-RPARPAR peptide binding to NRP-1, fluorescence polarization; at 25 µM; stronger effect = higher value.
Sequence of Neuropilin-1 (Homo sapiens) (O14786 whole entry, looked up): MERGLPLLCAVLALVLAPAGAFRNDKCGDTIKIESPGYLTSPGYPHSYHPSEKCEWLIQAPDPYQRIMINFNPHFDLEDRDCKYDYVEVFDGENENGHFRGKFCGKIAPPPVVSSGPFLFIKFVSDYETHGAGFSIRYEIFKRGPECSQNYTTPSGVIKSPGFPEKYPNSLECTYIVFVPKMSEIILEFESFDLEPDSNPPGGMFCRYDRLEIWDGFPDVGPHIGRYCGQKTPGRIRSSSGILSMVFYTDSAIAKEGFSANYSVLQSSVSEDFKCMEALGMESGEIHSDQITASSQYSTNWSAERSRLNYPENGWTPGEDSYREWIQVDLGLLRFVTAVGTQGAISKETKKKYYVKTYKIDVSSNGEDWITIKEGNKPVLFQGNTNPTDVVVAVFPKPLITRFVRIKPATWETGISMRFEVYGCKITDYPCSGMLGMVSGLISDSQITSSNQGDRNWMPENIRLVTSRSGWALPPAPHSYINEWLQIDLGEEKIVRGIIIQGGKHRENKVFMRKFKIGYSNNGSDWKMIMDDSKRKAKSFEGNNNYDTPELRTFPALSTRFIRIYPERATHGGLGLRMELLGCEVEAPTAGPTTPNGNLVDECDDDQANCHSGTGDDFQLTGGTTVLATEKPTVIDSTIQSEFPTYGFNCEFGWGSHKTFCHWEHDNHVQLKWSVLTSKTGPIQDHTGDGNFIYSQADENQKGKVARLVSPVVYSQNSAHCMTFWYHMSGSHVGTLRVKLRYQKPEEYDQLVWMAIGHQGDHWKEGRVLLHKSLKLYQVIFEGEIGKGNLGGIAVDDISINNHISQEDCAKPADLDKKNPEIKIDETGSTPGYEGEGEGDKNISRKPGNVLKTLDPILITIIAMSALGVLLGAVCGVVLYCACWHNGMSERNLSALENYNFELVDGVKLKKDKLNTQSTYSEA

SMILES	inhibition
O=C(CCN1CCCO1)N1CCCC(N2CCN(c3cccc(C(F)(F)F)c3)CC2)C1 (stereo unspecified)	10.2%
Cc1ccc(S(=O)(=O)N(CC(=O)Nc2cccnc2)c2ccc(Br)cc2)cc1	0.4%
COc1cc2c(=O)n(C)c3ccccc3c2cc1OC	0%
O=C(CC1SC(=Nc2ccccc2F)N(CCN2CCOCC2)C1=O)Nc1ccc(F)cc1F (stereo unspecified)	-6.8%
N/C(=N\OC(=O)Cc1ccc([N+](=O)[O-])cc1)c1ccccn1	-0.7%
CCCN1C2CCCC1CC(NC(=O)NC13CC4CC(CC(C4)C1)C3)C2 (stereo unspecified)	5.4%
Cc1cc(C(=O)NNC(=O)CCC2CCCCC2)c(C)o1	3.2%
COc1ccccc1N(CC(=O)N1CCCCC1)S(=O)(=O)c1ccccc1	-3.8%
O=C(NC12CC3CC(CC(C3)C1)C2)N1CCCC(CO)C1 (stereo unspecified)	-1.5%
CCN(Cc1ccncc1)C(=O)CCc1ccccc1	9.5%
Cc1n[nH]c(C)c1S(=O)(=O)N1CCCC(C(=O)NCC2COc3ccccc3O2)C1 (stereo unspecified)	6.3%
CCOC(=O)N1CCN(CC(=O)n2c(C)c(C)c3ccccc32)CC1	4.2%
Cc1ccn2c(c1)nc(=O)c1cc(S(=O)(=O)N3CCC(C)CC3)ccc12	-3.9%
Nc1c(C(=O)c2cccs2)sc2nsc(SCCN3CCCCC3)c12	131%
CCOC(=O)CCC(NC(=O)c1ccc(CNc2nc3cc(C(F)(F)F)ccc3nc2C(=O)OCC)cc1)C(=O)OCC (stereo unspecified)	-1.5%
CC1CCC(NC(=O)CN(C)S(=O)(=O)c2ccc3c(c2)c(=O)n(C)c(=O)n3C)CC1 (stereo unspecified)	25.4% (active)
COc1ccc(CNC(=O)[C@@H]2CC=C[C@@H]3CCN(C4CC4)C(=O)[C@@H]32)cc1	25.5% (active)
CC1C(C)N(C(=O)CCl)c2ccccc2N1C(=O)CCl (stereo unspecified)	27.7% (active)
CCOc1ccc2c(c1)C(c1ccc(C)cc1)=NNC(c1ccc(C)cc1)=N2	5.9%
Cc1cc(Cl)c2oc(C(=O)N(C)C(C)c3ccccn3)c(C)c2c1 (stereo unspecified)	9.3%
CCCCNC(=O)C1(O)c2ccccc2NC(=O)N1c1ccc(Cl)cc1 (stereo unspecified)	3.9%
CCN(CC(=O)Nc1c(F)cccc1F)C(=O)c1ccc(-c2ccc(C(C)=O)cc2)o1	45.1% (active)

SMILES	inhibition
CCC(C(=O)OC)n1cnc2scc(-c3ccc(C)cc3)c2c1=O (stereo unspecified)	91.3% (active)
CCCCC(=O)N(C)c1c(CC)nc2c(OCc3ccc(S(C)(=O)=O)cc3)cccn12	1.6%
OC(CNC1CCCC1)COc1ccc(F)cc1 (stereo unspecified)	-0.8%
Cc1ccc(CC2CC(=O)N(c3ccc4c(c3)OCCO4)C2=O)cc1 (stereo unspecified)	4.8%
Cc1coc2c(O)cc3c(c12)OC1(N2CCCCC2)C(=O)NCCCC31 (stereo unspecified)	26.1% (active)
COCCNC(=O)c1ccc2c(c1)ncn2-c1ccc(C)c(Cl)c1	37.8% (active)
O=C(C[n+]1cc(-c2ccc(Cl)c(Cl)c2)n2c1CCC2)c1cccs1	-11.8%
CC(=O)N/C(=C\c1ccccc1)C(=O)OC(C)C(=O)N(C)c1ccccc1 (stereo unspecified)	6.8%
Cc1nc(N2CCCC2C(=O)O)c2oc3ccccc3c2n1 (stereo unspecified)	29.6% (active)
Cc1cc(C)c(C(=O)CSc2nc(C)cc(=O)[nH]2)c(C)c1	26.7% (active)
Cc1cc(C)c(CN2CCN(C(=O)Cn3ccc(NC(=O)OCc4ccccc4)nc3=O)CC2)c(C)c1	3.3%
COC(=O)c1cccc(NC(=O)CSc2nc(C)cc(=O)[nH]2)c1	-10.7%
Cc1ccccc1NC(=O)c1cc(S(=O)(=O)N2CCOCC2)cs1	15%
CCN(CC)N=Nc1cccc(NC(C)=O)c1	1.7%
CCOC(=O)CSc1nncc2ccc(OC)c(OC)c12	-16.1%
CCCCCNC(=O)c1cccnc1SCC(=O)Nc1ccccc1OC	-0.3%
CCCNC(=O)c1onc(CSc2ccc(F)cc2)c1C(=O)NC(C)C	5.5%
O=c1[nH]c2ccccc2n1C1CCN(CCOc2ccccc2)CC1	-8%
CN1c2ccc(C=O)c3c(C=O)ccc(c23)N(C)C1(C)C	56.9% (active)
CCc1cc(=O)oc2c(C)c(OCC(=O)NCCN3CCOCC3)ccc12	10.3%
CC1CCN(C(=O)/C(=C\c2ccccc2F)NC(=O)c2ccccc2)CC1	9.8%
CC1OC2C(OC1C)N(S(C)(=O)=O)CCN2S(C)(=O)=O (stereo unspecified)	-3.5%

SMILES	inhibition
C=C(C)CSc1nc(N)c2c3c(sc2n1)CCC3	-0.3%
Cc1ccc(NC(=O)CCN2C(=O)c3ccccc3C2=O)cc1C	15.6%
O=[N+]([O-])c1ccc(N2CCN(c3ccc(O)cc3)CC2)c(Cl)c1	-3.9%
Cc1cc(=O)oc2c(C)c(OCC(=O)NCCN3CCOCC3)ccc12	25.8% (active)
Cc1cc(NC(=O)CSc2nc(=O)cc(N)n2-c2ccc(F)cc2)no1	8.7%
CCCN(CC1CC1)C(=O)COC(=O)c1ccc(C)cc1O	-9.9%
CCOC(=O)/C=C/c1ccc(C(F)(F)F)cc1S(=O)(=O)NC(C)(C)C	26.8% (active)
CCN(CC)C(=O)N1CCN(C(=O)c2ccc(C)cn2)CC1	0.3%
CCc1nc2c(OCc3ccc(C(=O)OC)cc3)cccn2c1N(C)C(=O)C(C)C	13.8%
CCOc1ccc(CCNC(=O)CSc2cc(=O)n(C)c3ccc(Cl)cc23)cc1OCC	4.1%
O=C(Cn1ncc2c3ccccc3n(Cc3ccccc3)c2c1=O)NCCCN1CCOCC1	8.8%
CN(CCCNC(=O)CN1C(=O)CC(C)(C)S(=O)(=O)c2ccccc21)C1CCCCC1	12.4%
COC(=O)C1CCN(C(=O)c2ccc3oc(Cc4ccc(Cl)cc4)nc3c2)CC1	8.2%
CCc1[nH]nc(C(=O)N2CCCC(CNS(=O)(=O)c3cccs3)C2)c1C (stereo unspecified)	3.8%
Cc1ccc(C=O)c([B-](F)(F)F)c1	-8.7%
Cc1ccc(N(C(=O)CNC(=O)c2ccco2)C(C(=O)NC2CCCC2)c2ccncc2)cc1 (stereo unspecified)	18.5% (active)
COC(=O)CCCC1=CC2=CC(=O)C(C)(OC(=O)c3cccs3)C(=O)C2=CN1CC1CC1 (stereo unspecified)	36.2% (active)
CCC(=O)c1cn(CCOc2ccccc2OC)c2ccccc12	-7%
N#C/C=C\Oc1ccc(Cl)cc1N	-3.7%
CCCOc1ccc(/C(O)=C2/C(=O)C(=O)N(CCN(C)C)C2c2ccc(OC)c(OC)c2)cc1 (stereo unspecified)	1.7%
NC(=O)CSc1nnc(-c2cccc(S(=O)(=O)N3CCOCC3)c2)o1	-9.5%
CCN(CC)c1ccc(C2C3CCCCC3(O)CCN2CC(=O)Nc2ccccc2)cc1 (stereo unspecified)	-12.5%

SMILES	inhibition
O=C1C=C(NCCNc2c(F)c(F)c(CO)c(F)c2F)CCC1	-0.5%
CCOCCn1[nH]c2ccccc2c1=O	8.9%
O=C(O)CSCc1ccc(C(=O)O)o1	-7.1%
COc1ccc(C(=O)NCc2ccc(Cl)cc2)cc1S(=O)(=O)N1CCCC1	4.6%
COc1ccc(C)cc1N(CC(=O)NC(C)c1ccccc1)S(C)(=O)=O (stereo unspecified)	3.7%
COc1ccc(S(=O)(=O)N2CCCC(C(=O)Nc3ccc(NC(=O)c4ccccn4)cc3)C2)cc1 (stereo unspecified)	0.1%
Cc1cc(Nc2ccc(C)c(C)c2)n2ncnc2n1	4.8%
COC(=O)CCCC1=CC2=C(c3ccccc3)C(=O)C(C)(OC(=O)C3CCCC3)C(=O)C2=CN1c1ccc(OC)cc1 (stereo unspecified)	-6.8%
COc1ccccc1OCCC(=O)OCC(=O)NC(=O)NC(C)(C)C	-7.2%
O=C(NCCN1CCOC1=O)C1CCC(=O)N(CCc2ccc(Cl)cc2)C1 (stereo unspecified)	-0.8%
Cc1nnc(CN(C)Cc2cn[nH]c2-c2ccc(-c3ccccc3)cc2)o1	-2.9%
O=C(Cn1cc(C(F)(F)F)ccc1=O)Nc1ccc2c(c1)OCCO2	-9.1%
Cc1ccccc1NC(=O)CSc1ccc2nnc(-c3ccccn3)n2n1	8.8%
CC(=O)N1c2ccc(S(=O)(=O)N3CCC(C(=O)NC4CCCCC4C)CC3)cc2CC1C (stereo unspecified)	21.3% (active)
O=C(COc1ccc(S(=O)(=O)NCCc2ccccc2)cc1)N1CCCC1	0.6%
Cc1ccc(S(=O)(=O)N2CCC(=O)N([C@H](COCc3ccccc3)Cc3ccccc3)CC2)cc1	-15.7%
COc1ccc(Cl)cc1NC(=O)NCC1CCN(Cc2ccccc2F)CC1	-1%
CN(C)/C(=N\OC(=O)c1ccccc1)c1nonc1N	2%
O=C(N/N=C/c1ccco1)c1csc2c1CCCC2	26.9% (active)
Cc1nc2c(-c3ccc(F)cc3)c(C)nn2c(C)c1CCC(=O)N1CCN(c2ccccn2)CC1	-14.2%
